{"source": "PubChem BioAssay (NCI)", "key": {"[1]": {"test": "NCI Yeast Anticancer Drug Screen. Data for the wt1 strain (AID 149);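 note: 0% = growth of vehicle-treated wt1 cultures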", "settings": "S. cerevisiae wt1 strain (SPY 50644) growth inhibition, stronger effect = higher value", "procedure,_shortened": "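wt1 yeast, compound-treated; % growth inhibition vs vehicle control.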"}, "[2]": {"test": "NCI Yeast Anticancer Drug Screen. Data for the rad50EPP+ strain (AID 151);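 note: 0% = growth of vehicle-treated control cultures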", "settings": "S. cerevisiae rad50 mutant strain, stronger effect = higher value", "procedure,_shortened": "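Yeast strain carrying rad50 alteration (rad50EPP+) exposed to compounds; growth inhibition measured relative to vehicle-treated controls.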"}, "[3]": {"test": "NCI Yeast Anticancer Drug Screen. Data for the rad50 strain (AID 155);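 note: 0% = growth of vehicle-only cultures of the same strain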", "settings": "S. cerevisiae rad50 strain growth inhibition, stronger effect = higher value", "procedure,_shortened": "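Genetically altered yeast (DNA repair pathway); compound treatment; growth inhibition vs vehicle ctrl.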"}, "[4]": {"test": "NCI Yeast Anticancer Drug Screen. Data for the mec2-1 strain (AID 157)", "settings": "S. cerevisiae mec2-1 strain, stronger effect = higher value", "procedure,_shortened": "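mec2-1 yeast strain, carrying an alteration in DNA damage repair or cell cycle control, was exposed to compounds; growth inhibition was measured relative to vehicle-treated controls.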"}, "[5]": {"test": "NCI Yeast Anticancer Drug Screen. Data for the rad14 strain (AID 159);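 note: 0% = growth of vehicle-treated control cultures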", "settings": "S. cerevisiae rad14 strain growth inhibition, stronger effect = higher value", "procedure,_shortened": "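Test compounds were applied to a repair-deficient yeast strain. Its growth was then compared with that of cultures given vehicle alone, and inhibition was expressed relative to those controls.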"}, "[6]": {"settings": "at 5.0 µM (retest, dose inferred, filed as 0.5)"}, "[7]": {"settings": "at 50.0 µM (retest, dose inferred, filed as 5.0)"}}, "note": "The panel holds about 79,000 compounds, 15% with a hit somewhere; the sample as a whole holds those more often. Calls of active or inactive are those of the source. Cut-off read from the data, not from the text of the source: active = growth inhibition above about 70%; inactive = the rest."}
{"smiles": "Nc1nc(N)c(-c2ccc(Cl)c(Cl)c2)c(CP(Cl)(Cl)(Cl)Br)n1", "values": [{"measurement": "growth inhibition", "setting": "[1]; at 1.2 µM", "value": "9% (inactive)"}, {"measurement": "growth inhibition", "setting": "[1]; at 3.7 µM", "value": "16% (inactive)"}, {"measurement": "growth inhibition", "setting": "[1]; at 11.0 µM", "value": "45% (inactive)"}, {"measurement": "growth inhibition", "setting": "[1]; at 33.0 µM", "value": "55% (inactive)"}, {"measurement": "growth inhibition", "setting": "[1]; at 100.0 µM", "value": "48% (inactive)"}, {"measurement": "growth inhibition", "setting": "[2]; at 1.2 µM", "value": "-2% (inactive)"}, {"measurement": "growth inhibition", "setting": "[2]; at 3.7 µM", "value": "4% (inactive)"}, {"measurement": "growth inhibition", "setting": "[2]; at 11.0 µM", "value": "20% (inactive)"}, {"measurement": "growth inhibition", "setting": "[2]; at 33.0 µM", "value": "33% (inactive)"}, {"measurement": "growth inhibition", "setting": "[2]; at 100.0 µM", "value": "48% (inactive)"}, {"measurement": "growth inhibition", "setting": "[3]; at 1.2 µM", "value": "9% (inactive)"}, {"measurement": "growth inhibition", "setting": "[3]; at 3.7 µM", "value": "46% (inactive)"}, {"measurement": "growth inhibition", "setting": "[3]; [6]", "value": "53% (inactive)"}, {"measurement": "growth inhibition", "setting": "[3]; at 11.0 µM", "value": "69% (inactive)"}, {"measurement": "growth inhibition", "setting": "[3]; at 33.0 µM", "value": "76% (active)"}, {"measurement": "growth inhibition", "setting": "[3]; [7]", "value": "80% (active)"}, {"measurement": "growth inhibition", "setting": "[3]; at 50.0 µM", "value": "62% (inactive)"}, {"measurement": "growth inhibition", "setting": "[3]; at 100.0 µM", "value": "59% (inactive)"}, {"measurement": "growth inhibition", "setting": "[4]; at 1.2 µM", "value": "4% (inactive)"}, {"measurement": "growth inhibition", "setting": "[4]; at 3.7 µM", "value": "7% (inactive)"}, {"measurement": "growth inhibition", "setting": "[4]; [6]", "value": "39% (inactive)"}, {"measurement": "growth inhibition", "setting": "[4]; at 11.0 µM", "value": "13% (inactive)"}, {"measurement": "growth inhibition", "setting": "[4]; at 33.0 µM", "value": "38% (inactive)"}, {"measurement": "growth inhibition", "setting": "[4]; [7]", "value": "78% (active)"}, {"measurement": "growth inhibition", "setting": "[4]; at 50.0 µM", "value": "42.4% (inactive)"}, {"measurement": "growth inhibition", "setting": "[4]; at 100.0 µM", "value": "27% (inactive)"}, {"measurement": "growth inhibition", "setting": "[5]; at 1.2 µM", "value": "6% (inactive)"}, {"measurement": "growth inhibition", "setting": "[5]; at 3.7 µM", "value": "8% (inactive)"}, {"measurement": "growth inhibition", "setting": "[5]; at 11.0 µM", "value": "27% (inactive)"}, {"measurement": "growth inhibition", "setting": "[5]; at 33.0 µM", "value": "37% (inactive)"}]}
